Source: PubChem BioAssay (NCATS)
Inconclusive results are not listed. Where a call stands in place of a potency, no number is given. Activity calls are given as the source filed them. The call rests on the fitted dose curve; in most records, active means well fitted inhibition curve with a large enough effect; inconclusive means small, poorly fitted or top-dose-only effect; inactive means flat fitted curve, though single readings scatter.

These compounds were tested on CP247 (assay: qHTS profiling for inhibitors of Plasmodium falciparum proliferation (AID 504749; further: nearly all actives have a fitted effect of over 60% in size)). Settings: P. falciparum in erythrocytes, SYBR Green DNA, 72 h; series mostly up to 28.7 µM.
In short: (§1)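 Fluorescence of SYBR Green-bound parasite DNA, read at 485/535 nm, served as the growth measure. Infected erythrocytes were cultured with compound 72 h; artemisinin (0.29 uM) and DMSO wells defined the normalization range.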
Potency means the concentration at half of the fitted maximal effect.

Compound | Potency
CN(C)CCCSc1ccccc1NC(=O)/C=C/c1ccccc1 | inactive
O.O.O.O.O.O.O.O=S(=O)([O-])[O-].[Co+2] | 11.2 µM (active)
CN1C(C(=O)Nc2ccccn2)C(=O)c2sc(Cl)cc2S1(=O)=O (centres undefined) | inactive
c1ccc2c(c1)OCC(CN1CCCCC1)O2 (centres undefined) | inactive
COc1ccc(C(=O)c2ccc(C)cc2)c(O)c1 | inactive
N=C(N)c1ccc(/C=C/c2ccc(C(=N)N)cc2O)cc1 | 10 µM (active)
Cc1ncc[nH]1 | inactive
C[C@]12CCC(=O)C[C@@H]1CC[C@@H]1[C@@H]2CC[C@]2(C)C=CC[C@@H]12 | inactive
CC(=O)Nc1ccc(NC(=S)NC(=O)c2ccc(C(C)(C)C)cc2)cc1 | inactive
COc1cc(C)c(/C=C/C(C)=C/C=C/C(C)=C/C(=O)O)c(C)c1C | inactive
O=P(O)(O)OP(=O)(O)O | inactive
CCOC(=O)C1=C(COCCN)NC(C)=C(C(=O)OC)C1c1ccccc1Cl (centres undefined) | inactive
COc1ccc2c(=O)c(C)c(-c3ccccc3)oc2c1CN(C)C | inactive
Cc1c(C)c2c(c(C)c1OC(=O)CCC(=O)O)CC[C@@](C)(CCC[C@H](C)CCC[C@H](C)CCCC(C)C)O2 | inactive
CCCCO | inactive
C[C@H](CCCC(C)(C)O)[C@H]1CC[C@H]2[C@@H]3CC=C4C[C@@H](O)CC[C@]4(C)[C@H]3CC[C@]12C | inactive
O=C(CCCN1CCN2CCCC2C1)c1ccc(F)cc1 (centres undefined) | inactive

Compound | Potency
COC(=O)[C@@H](N)CS | inactive
O=C(O)CCC(=O)c1ccc(-c2ccccc2)cc1 | inactive
CC(C)=CCC/C(C)=C/C=C/C(C)=C/C=C/C(C)=C/C=C/C=C(C)/C=C/C=C(C)/C=C/C=C(\C)CCC=C(C)C | inactive
C[C@H](N)C(=O)N[C@@H](C)P(=O)(O)O | inactive
Cc1ncc(C[n+]2csc(CCO)c2C)c(N)n1 | inactive
O=C(OCc1ccccc1)c1cccnc1 | inactive
CC(C)NCC(O)COc1ccccc1-n1cccc1 (centres undefined) | inactive
Nc1ccc(N=Nc2ccccc2)c(N)n1 | inactive
Cn1c(O)c(N=NC(N)=S)c2ccccc21 | 8.91 µM (active)
CCCc1nc(C(C)(C)O)c(C(=O)OCc2oc(=O)oc2C)n1Cc1ccc(-c2ccccc2-c2nn[nH]n2)cc1 | inactive
CC(=O)Oc1cccc2c1C(=O)c1c(OC(C)=O)cc(C(=O)O)cc1C2=O | inactive
O=P(O)(O)OC[C@H](O)CO | inactive
C/C=C/C=C/C(=O)O | inactive
Cc1cc(C(=O)NCCc2ccc(S(=O)(=O)NC(=O)NN3CCCCCC3)cc2)no1 | inactive
O=C(OC1C[C@@H]2CC3C[C@H](C1)N2CC3=O)c1c[nH]c2ccccc12 (some centres undefined) | inactive
O=C(O)CC/C=C\CC[C@@H]1[C@@H](N2CCCCC2)[C@@H](O)C[C@@H]1OCc1ccc(-c2ccccc2)cc1 | inactive
CCN(CC)CCOc1ccc2nc(N(C)C)sc2c1 | inactive

What follows are compounds tested on CP250 in the same assay as above. Settings: P. falciparum in erythrocytes, SYBR Green DNA, 72 h; series mostly up to 28.7 µM.
In short: as §1

Compound | Potency
CN(C)CCCSc1ccccc1NC(=O)/C=C/c1ccccc1 | inactive
O.O.O.O.O.O.O.O=S(=O)([O-])[O-].[Co+2] | 11.2 µM (active)
CN1C(C(=O)Nc2ccccn2)C(=O)c2sc(Cl)cc2S1(=O)=O (centres undefined) | inactive
c1ccc2c(c1)OCC(CN1CCCCC1)O2 (centres undefined) | inactive
COc1ccc(C(=O)c2ccc(C)cc2)c(O)c1 | inactive
N=C(N)c1ccc(/C=C/c2ccc(C(=N)N)cc2O)cc1 | 11.2 µM (active)
CCCOc1cc(N)ccc1C(=O)OCCN(CC)CC | inactive
Cc1ncc[nH]1 | inactive
CN(C)C(=O)CCSC(SCCC(=O)O)c1cccc(/C=C/c2ccc3ccc(Cl)cc3n2)c1 (centres undefined) | inactive
CC(=O)Nc1ccc(NC(=S)NC(=O)c2ccc(C(C)(C)C)cc2)cc1 | inactive
COc1cc(C)c(/C=C/C(C)=C/C=C/C(C)=C/C(=O)O)c(C)c1C | inactive
O=P(O)(O)OP(=O)(O)O | inactive
CCOC(=O)C1=C(COCCN)NC(C)=C(C(=O)OC)C1c1ccccc1Cl (centres undefined) | inactive
COc1ccc2c(=O)c(C)c(-c3ccccc3)oc2c1CN(C)C | inactive
Cc1c(C)c2c(c(C)c1OC(=O)CCC(=O)O)CC[C@@](C)(CCC[C@H](C)CCC[C@H](C)CCCC(C)C)O2 | inactive
CCCCO | inactive
O=C(CCCN1CCN2CCCC2C1)c1ccc(F)cc1 (centres undefined) | inactive
COC(=O)[C@@H](N)CS | inactive

Compound | Potency
O=C(O)CCC(=O)c1ccc(-c2ccccc2)cc1 | inactive
CC(C)=CCC/C(C)=C/C=C/C(C)=C/C=C/C(C)=C/C=C/C=C(C)/C=C/C=C(C)/C=C/C=C(\C)CCC=C(C)C | inactive
C[C@H](N)C(=O)N[C@@H](C)P(=O)(O)O | inactive
Cc1ncc(C[n+]2csc(CCO)c2C)c(N)n1 | inactive
O=C(OCc1ccccc1)c1cccnc1 | inactive
CC(C)NCC(O)COc1ccccc1-n1cccc1 (centres undefined) | inactive
Nc1ccc(N=Nc2ccccc2)c(N)n1 | inactive
CCCc1nc(C(C)(C)O)c(C(=O)OCc2oc(=O)oc2C)n1Cc1ccc(-c2ccccc2-c2nn[nH]n2)cc1 | inactive
CC(=O)Oc1cccc2c1C(=O)c1c(OC(C)=O)cc(C(=O)O)cc1C2=O | inactive
O=P(O)(O)OC[C@H](O)CO | inactive
C/C=C/C=C/C(=O)O | inactive
Cn1c(=O)c2c(ncn2CCOC(=O)C(C)(C)Oc2ccc(Cl)cc2)n(C)c1=O | inactive
Cc1cc(C(=O)NCCc2ccc(S(=O)(=O)NC(=O)NN3CCCCCC3)cc2)no1 | inactive
CCC(=O)c1ccc2c(c1)N(CCCN1CCN(CCO)CC1)c1ccccc1S2 | 8.91 µM (active)
O=C(OC1C[C@@H]2CC3C[C@H](C1)N2CC3=O)c1c[nH]c2ccccc12 (some centres undefined) | inactive
O=C(O)CC/C=C\CC[C@@H]1[C@@H](N2CCCCC2)[C@@H](O)C[C@@H]1OCc1ccc(-c2ccccc2)cc1 | inactive
CCN(CC)CCOc1ccc2nc(N(C)C)sc2c1 | inactive
